Pf growth 48h: P. falciparum growth inhibition at 48 hours (one generation) | P. falciparum luciferase growth in erythrocytes, 48 h | Potency, µM (series often up to 28.7 µM), for the others: at the highest dose activity change, negative = inhibition, most hits filed as inhibitors | hit rate 5.9% among 310,000; further: potency means the concentration at half of the fitted maximal effect; on the % scale 0 is the no-effect control and ±100 the full control effect
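Luciferase-expressing P. falciparum in infected erythrocytes (2% hematocrit, 0.1% parasitemia final) in RPMI 1640/0.5% Albumax were exposed to compound for 48 hours at 37 C, 5% CO2; growth read as luminescence.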
Shiga inhibitor: inhibitors of Shiga toxin in Vero cells; Vero cells, Shiga toxin protein synthesis inhibition reporter; inhibition, % at 38.7 µM; AID 2315; hit rate 9.2% among 290,000; in the data active means inhibition mostly above about 28%, no sharp cut-off; inactive means mostly below about 43%; further: 0% is about no effect
HCMV inh: blocks human cytomegalovirus replication. AID 1259415. HFF cells, HCMV-luciferase reporter, 72 h; stronger effect = lower value. hit rate 4.5% among 410,000. activity change, negative = inhibition, % at 57.5 µM; in the data active means activity change below about -60%; inconclusive means no clear call, values can overlap the other calls; inactive means above about -39%; further: on the % scale 0 is the no-effect control and ±100 the full control effect
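Two compound doses tested in HFFs infected with HCMV-luciferase, MOI 1 PFU/cell, 72 h at 37C. Lysate luminescence read with OneGlo; data normalized against buffer-only and 10uM Salinomycin inhibitor controls.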
Pf growth 96h: P. falciparum growth inhibition at 96 hour, primary screen for plastid delayed-death inhibitors. P. falciparum luciferase reporter growth, 96 h. Potency, µM (doses to about 28.7 µM), for the others: top-dose activity change, negative = inhibition, actives largely listed as inhibitors. hit rate 6.9% among 320,000. AID 504834; further: potency means the concentration at half of the fitted maximal effect; on the % scale 0 is the no-effect control and ±100 the full control effect
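P. falciparum expressing integrated firefly luciferase, in erythrocytes at 2% hematocrit, 0.05% parasitemia, incubated with compounds 96 h at 37 C, 5% CO2. Growth inhibition read as loss of luminescence; two-generation exposure targets delayed-death apicoplast inhibitors.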
Cycloheximide cs: counter-screen hit for Shiga toxin inhibitors, cycloheximide. cell reporter, cycloheximide protein synthesis inhibition counterscreen. max response, %. hit rate 12% among 300,000; in the data active means max response mostly above about 13%, no sharp cut-off; inactive means mostly below about 14%; further: read at 38.3 µM for the half of the compounds with a filed dose; 0% is about no effect
HCV inh: inhibitors of hepatitis C virus infection. AID 651820. Potency, µM (highest dose often 41.8 µM), for the others: top-dose activity change, negative = inhibition, usual class: inhibitors. Huh7.5.1 HCVcc-Cre infection, luciferase reporter, 44 h. hit rate 3.4% among 340,000; further: potency means the concentration at half of the fitted maximal effect; on the % scale 0 is the no-effect control and ±100 the full control effect
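Antiviral activity was scored by luciferase reporter output from cells infected with HCVcc-Cre (~0.5 moi) in presence of compound, 44 h infection period, cells seeded 1,000/well 4 h prior.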
The depositor's hits bear a star; ? = inconclusive; / = not tested or not shown; [ ] = another dose, or the depositor's remark. Shown are actives, neighbours in structure and some others; about 21% of the full set was active somewhere. Unless noted, the call rests on the fitted dose curve; in most records, active means well fitted inhibition curve with a large enough effect; inconclusive means small, poorly fitted or top-dose-only effect, or another doubt; inactive means no such curve, though single readings can be large or run the other way.

SMILES	Pf growth 48h	Shiga inhibitor	HCMV inh	Pf growth 96h	Cycloheximide cs	HCV inh
Cc1ccc(C(=O)c2oc3ccccc3c2NC(=O)COc2ccc(Cl)c(C)c2)cc1	/	/	-4.6	/	/	/
CCOc1ccc(NC(=O)c2ccco2)c([N+](=O)[O-])c1	199.6%	39.9*	18.7	0.586µM*	66.4*	2.0%
Cc1cccc(CN2CCC(N3CC(C)OC(C)C3)CC2)c1 (configuration not stated)	-6.9%	-1.9	17.2	11.7µM*	-1.3	19.6%
Cc1ccc(C(NC(=O)c2ccccc2)C(Cl)(Cl)Cl)cc1 (configuration not stated)	11.7µM*	26.6	-26.5	?	-2.8	?
COC(=O)c1ccc(C2C=C(c3ccc(Cl)cc3)Nc3nc4ccccc4n32)cc1 (configuration not stated)	/	/	28.7	/	/	/
COc1ccccc1NC(=O)COC(=O)c1cc([N+](=O)[O-])ccc1N1CCCC1	?	/	-29.9	?	/	12.6µM*
CCOC(=O)C(C(C)=O)c1c(Br)c(O)c(O)c2c(C(=O)c3ccc(C)cc3)coc12 (configuration not stated)	/	34.4	-96.1*	/	18.9*	/
COC(=O)[C@@]1(Cc2ccc(F)cc2)[C@H]2c3cc(C(=O)N(C)C)n(CCCNc4ncc(C(F)(F)F)cc4Cl)c3C[C@H]2CN1C(=O)c1ccccc1	/	/	-12.3	/	/	/
CC(=O)c1sc(NC(=O)C(C)(C)C)nc1C	24.8%	22.9	-16.7	9.0%	-2.3	-3.9%
CCOC(=O)c1ccc(NS(=O)(=O)c2cc(Br)cc3c2N(C(C)=O)C(C)C3)cc1 (configuration not stated)	/	/	-29.2	/	/	/
O=C(N/N=C/c1ccccn1)c1cc(-c2ccccc2Cl)n[nH]1	?	95.2*	-37.0	?	35.3*	0.1%
COC(=O)N1CCN(c2ccc(OC)cc2)CC1	18.4%	-19.3	4.5	/	9.4*	0.1%
CC(=O)c1cccc(NC(=O)C(C)OC(=O)C2=NNC(=O)CC2)c1 (configuration not stated)	/	/	59.8	/	/	-4.3%
COC(=O)c1cn(C(=O)c2ccc(C)cc2C)c2ccccc12	?	3.9	-28.8	?	0.5	?
CN1CCc2c(sc3nc(SCC(=O)N4CCOCC4)n(-c4ccc(Cl)cc4)c(=O)c23)C1	?	-3.7	5.4	-19.4%	-3.2	?
COc1cc(C(=O)N2CCCCC2)ccc1OCC(=O)Nc1ccc(F)cc1	-8.9%	/	6.7	-0.9%	/	?
Cc1c(C(=O)OC2CCCC2)[nH]c2c1C(=O)CC(c1ccc(Cl)cc1)C2 (configuration not stated)	/	/	-37.1	/	/	/
Cc1ccc(CNC(=O)C2CCC(=O)N(CCc3cccc(F)c3)C2)cc1 (configuration not stated)	11.3%	-7.9	30.3	96.2%	-1.8	-9.7%
CCc1sc(C(=O)NCCc2ccc(S(N)(=O)=O)cc2)cc1Br	3.4%	-9.8	-67.6*	?	-1.5	-11.1%
COc1ccc(CNC2CCN(Cc3ccccc3)CC2)cc1	?	-2.4	42.1	-2.8%	-2.3	?
C=CCCC(=O)N1C[C@H]2CON(C)[C@H]2C[C@H]1c1cccc(Br)c1	/	/	-2.8	/	/	0.9%[8.37 µM]
O=[N+]([O-])c1ccc2nc(-c3cccnc3)[nH]c2c1	-5.9%	59.7	59.3	156.8%	21.3*	-5.4%
COc1ccccc1N1CCN(C(=O)c2noc(C)c2[N+](=O)[O-])CC1	-12.8%	-4.4	0.0	18.8%	0.9	24.1%
O=C(Nc1ccccc1)Nc1cccc(-c2cn3cccnc3n2)c1	0.0%	-4.3	?	32.9%	-2.7	?
S=c1sc2c(Cl)ncnc2n1-c1ccccc1	-21.8%	-26.5	23.6	0.0%	-0.9	3.98µM*
SMILES	Pf growth 48h	Shiga inhibitor	HCMV inh	Pf growth 96h	Cycloheximide cs	HCV inh
CCN1C(=O)[C@H]2[C@@H](c3ccc(-c4cccc(Cl)c4)c(OC)c3)N[C@@](C)(C(=O)OC)[C@H]2C1=O	2.08µM*	/	11.9	1.17µM*	/	-1.3%
COc1cc(OC)cc(C(=O)NCc2ccc3c(c2)OCO3)c1	3.2%	-12.8	27.7	?	-1.6	-17.0%
CC(=O)c1cc(-c2ccc(F)cc2)n(CCC(=O)Nc2nc3c(C)cccc3s2)c1C	/	/	0.0	/	/	/
CCOC(=O)c1ccc(NC(=O)C2Cc3ccccc3CN2S(=O)(=O)c2ccc(Cl)cc2)cc1 (configuration not stated)	/	/	-31.2	/	/	/
CC(C)(C)c1csc(NC(=O)c2ccc(Br)o2)n1	5.6%	98.7*	-32.0	-20.4%	47.3*	?
CCc1ccc(C(O)(CC(C)C)C(CN2CCOCC2)c2ccccc2)cc1 (configuration not stated)	?	11.1	-89.9*	-1.7%	-2.8	?
Clc1nc(Nc2ccccc2)nc(Nc2ccccc2)n1	0.0%	22.4	18.7	36.2%	24.8*	-27.8%
CCCCC(=O)Nc1ccc(C(=O)Nc2ccc(S(=O)(=O)Nc3nccc(C)n3)cc2)cc1	1.3%	-1.8	-33.4	11.5%	1.2	3.0%
CCOC(=O)C1=C(N)OC2=C(C(=O)CC(C)(C)C2)C1c1cc(CSc2nnnn2C)cs1 (configuration not stated)	38.1%	-28.3	9.0	2.7%	-2.8	3.8%
COC(=O)c1ccccc1NC(=O)CN1C(=O)COc2ccccc21	/	/	-7.0	/	/	/
Cc1c(C(=O)N(Cc2ccc(N(C)C)cc2)CC2CCCO2)oc2ccc(Br)cc12 (configuration not stated)	/	/	-9.6	/	/	/
O=C(CNCCc1ccccc1)Nc1ccc(C(=O)N2CCCCC2)cc1	-18.3%	72.9	?	21.9%	27.9*	16.5%
COc1cccc(/C=C(\CC(=O)O)c2nc3ccccc3s2)c1	6.2%	28.8	-14.5	25.2%	9.8	4.9%
Cn1cc(CN2CCCC(C(=O)c3ccc(-c4ccccc4)cc3)C2)cn1 (configuration not stated)	?	-6.5	-18.4	?	6.3	14.1µM*
CCc1ccc(NC(=O)CC2C(=O)N(c3cccc(OC)c3)C(=O)N2C2CCCC2)cc1 (configuration not stated)	/	/	-4.1	/	/	/
O=[N+]([O-])c1ccc(O)c(Nc2ncnc3ccccc23)c1	?	35.4	53.0	22.2%	16.9*	-21.1%
Cc1ccc(NC(=O)c2sc3nc(N4CCOCC4)c4c(c3c2N)CCCC4)cc1	/	/	-28.6	/	/	/
O=C(NC(=S)Nc1ccc(N2CCN(C(=O)c3ccccc3)CC2)cc1)c1cccs1	?	-9.3	-63.6*	-13.1%	-4.1	31.6µM*
COc1ccc(CC(=O)OCCc2cc3cc(OC)c(OC)cc3c(=O)o2)cc1	?	/	19.9	?	/	18.6%

Assay outcomes deposited in PubChem BioAssay by National Center for Advancing Translational Sciences (NCATS).
